These sequences were tested against NF-kB p50/p50 homodimer (Homo sapiens, UniProt P19838 P19838:1-433) (assay: EMSA). Conditions: protein: extract; tags: nuclear extract of LPS-stimulated THP-1 cells; chain copies: 2 stated; dsDNA, one strand shown.
Sequence of NF-kB p50/p50 homodimer (P19838 1-433, one chain of several): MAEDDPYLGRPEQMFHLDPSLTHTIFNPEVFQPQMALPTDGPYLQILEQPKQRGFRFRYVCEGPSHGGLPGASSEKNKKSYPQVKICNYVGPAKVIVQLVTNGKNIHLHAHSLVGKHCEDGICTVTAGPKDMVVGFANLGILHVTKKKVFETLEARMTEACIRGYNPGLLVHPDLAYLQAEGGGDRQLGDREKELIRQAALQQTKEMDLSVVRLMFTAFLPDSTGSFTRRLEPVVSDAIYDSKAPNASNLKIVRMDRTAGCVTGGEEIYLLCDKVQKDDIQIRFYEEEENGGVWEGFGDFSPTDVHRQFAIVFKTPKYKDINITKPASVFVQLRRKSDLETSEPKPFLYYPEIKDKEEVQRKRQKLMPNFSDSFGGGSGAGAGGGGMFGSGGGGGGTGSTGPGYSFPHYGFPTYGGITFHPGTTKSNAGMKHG
Description: The EMSA assay was employed to characterize oligonucleotide decoys for the NF-κB transcription factor. […] Using the above modified oligonucleotides to compete for binding for the above-mentioned NF-κB family members, it was possible to compare the binding affinity of these oligonucleotides against the high affinity radiolabeled probe and each other. This assay has also enabled the design of a decoy which selectively binds particular members of the NF-κB family. By using increasing concentrations of various oligonucleotides, it was observed that, by deleting or changing targeted residues in the binding site, it was possible to specifically decrease the binding of the decoy molecule to p50/p50 homodimers, while retaining the affinity for p65/p50 and cRel/p50 heterodimers.
The NF-κB gel shift assays (EMSA) were performed as follows. A double-stranded oligonucleotide containing a consensus NF-κB binding site (5′ […].GGC 3′) (SEQ ID NO: 26) was end-labeled with γ³²P-ATP using T4 Polynucleotide Kinase (Promega). One microgram of a nuclear extract prepared from LPS stimulated THP-1 cells (human monocyte cell line) was incubated with 35 fmol of radiolabeled probe in the presence or absence of competing unlabeled NF-κB double-stranded oligonucleotides (dsODN) or scrambled dsODN. The incubations were carried out at room temperature for 30 minutes in a 20 μl reaction volume composed of 10 mM Tris-HCl pH 8, 100 mM KCL, 5mM MgC12, 2mM DTT, 10% Glycerol, 0.1% NP-40, 0.025% BSA and 1 μg Poly-dIdC. The reactions were loaded onto a 6% polyacrylamide gel, subjected to electrophoresis and dried. The dried gels were imaged and quantitated using a Typhoon 8600 Phosphorlmager (Amersham) and ImageQuant software. The identity of the NF-κB proteins contained in complexes bound to the radiolabeled oligonucleotide probe were identified by pre-incubating the reactions for 5 minutes with individual antibodies specific for each member of the NF-κB family prior to the addition of the radiolabeled probe.
TCGGACTTTCCTC was tested, and the IC50 was 97 fold molar excess.
Work on TTGAGGACTTTCCAGGCTC yielded an IC50 of 85 fold molar excess.
Work on AGTTGAGGATTTCCAGGC yielded an IC50 of 82 fold molar excess.
AGTTGAGGATTTCCCAGGC gave an IC50 of 84 fold molar excess.
AGTTGAGGGATTTCCAGGC gave an IC50 of 69 fold molar excess.
Sequence TCGGACTTTCCCTC has an IC50 of 62.5 fold molar excess.

— patent publication US20060069055, “Delivery of polynucleotides” (published 2006)
